Screening results (PubChem)
Vc quorum ag: inducers of Vibrio cholerae quorum light production without autoinducers, primary screen, BH1578 luxS cqsA deficient, single point; activation, % at 18.7 µM; 350,000 compounds, 0.16% hits; V. cholerae BH1578 lux reporter, luminescence, 6 h; in the data active = activation mostly above about 9.7%, no sharp cut-off
SARS 3CLpro inh: SARS-CoV 3CLpro protease inhibitors, primary screen, biochemical, quenched FRET; Replicase polyprotein 1ab (Severe acute respiratory syndrome coronavirus), P0C6X7; recombinant SARS-CoV 3CLpro, quenched FRET peptide cleavage; inhibition, % at 6 µM; 290,000 compounds, 0.14% hits; in the data active = inhibition above about 12%
TcdB inh: TcdB glycohydrolase inhibitors, primary screen, biochemical, single point, plate reader; AID 652162, 2013; Toxin B (Clostridioides difficile), P18177; 350,000 compounds, 0.24% hits; inhibition, % at 9.99 µM; TcdB glycohydrolase enzymatic assay; in the data active = inhibition above about 10%
Target sequence (P18177 whole entry, looked up): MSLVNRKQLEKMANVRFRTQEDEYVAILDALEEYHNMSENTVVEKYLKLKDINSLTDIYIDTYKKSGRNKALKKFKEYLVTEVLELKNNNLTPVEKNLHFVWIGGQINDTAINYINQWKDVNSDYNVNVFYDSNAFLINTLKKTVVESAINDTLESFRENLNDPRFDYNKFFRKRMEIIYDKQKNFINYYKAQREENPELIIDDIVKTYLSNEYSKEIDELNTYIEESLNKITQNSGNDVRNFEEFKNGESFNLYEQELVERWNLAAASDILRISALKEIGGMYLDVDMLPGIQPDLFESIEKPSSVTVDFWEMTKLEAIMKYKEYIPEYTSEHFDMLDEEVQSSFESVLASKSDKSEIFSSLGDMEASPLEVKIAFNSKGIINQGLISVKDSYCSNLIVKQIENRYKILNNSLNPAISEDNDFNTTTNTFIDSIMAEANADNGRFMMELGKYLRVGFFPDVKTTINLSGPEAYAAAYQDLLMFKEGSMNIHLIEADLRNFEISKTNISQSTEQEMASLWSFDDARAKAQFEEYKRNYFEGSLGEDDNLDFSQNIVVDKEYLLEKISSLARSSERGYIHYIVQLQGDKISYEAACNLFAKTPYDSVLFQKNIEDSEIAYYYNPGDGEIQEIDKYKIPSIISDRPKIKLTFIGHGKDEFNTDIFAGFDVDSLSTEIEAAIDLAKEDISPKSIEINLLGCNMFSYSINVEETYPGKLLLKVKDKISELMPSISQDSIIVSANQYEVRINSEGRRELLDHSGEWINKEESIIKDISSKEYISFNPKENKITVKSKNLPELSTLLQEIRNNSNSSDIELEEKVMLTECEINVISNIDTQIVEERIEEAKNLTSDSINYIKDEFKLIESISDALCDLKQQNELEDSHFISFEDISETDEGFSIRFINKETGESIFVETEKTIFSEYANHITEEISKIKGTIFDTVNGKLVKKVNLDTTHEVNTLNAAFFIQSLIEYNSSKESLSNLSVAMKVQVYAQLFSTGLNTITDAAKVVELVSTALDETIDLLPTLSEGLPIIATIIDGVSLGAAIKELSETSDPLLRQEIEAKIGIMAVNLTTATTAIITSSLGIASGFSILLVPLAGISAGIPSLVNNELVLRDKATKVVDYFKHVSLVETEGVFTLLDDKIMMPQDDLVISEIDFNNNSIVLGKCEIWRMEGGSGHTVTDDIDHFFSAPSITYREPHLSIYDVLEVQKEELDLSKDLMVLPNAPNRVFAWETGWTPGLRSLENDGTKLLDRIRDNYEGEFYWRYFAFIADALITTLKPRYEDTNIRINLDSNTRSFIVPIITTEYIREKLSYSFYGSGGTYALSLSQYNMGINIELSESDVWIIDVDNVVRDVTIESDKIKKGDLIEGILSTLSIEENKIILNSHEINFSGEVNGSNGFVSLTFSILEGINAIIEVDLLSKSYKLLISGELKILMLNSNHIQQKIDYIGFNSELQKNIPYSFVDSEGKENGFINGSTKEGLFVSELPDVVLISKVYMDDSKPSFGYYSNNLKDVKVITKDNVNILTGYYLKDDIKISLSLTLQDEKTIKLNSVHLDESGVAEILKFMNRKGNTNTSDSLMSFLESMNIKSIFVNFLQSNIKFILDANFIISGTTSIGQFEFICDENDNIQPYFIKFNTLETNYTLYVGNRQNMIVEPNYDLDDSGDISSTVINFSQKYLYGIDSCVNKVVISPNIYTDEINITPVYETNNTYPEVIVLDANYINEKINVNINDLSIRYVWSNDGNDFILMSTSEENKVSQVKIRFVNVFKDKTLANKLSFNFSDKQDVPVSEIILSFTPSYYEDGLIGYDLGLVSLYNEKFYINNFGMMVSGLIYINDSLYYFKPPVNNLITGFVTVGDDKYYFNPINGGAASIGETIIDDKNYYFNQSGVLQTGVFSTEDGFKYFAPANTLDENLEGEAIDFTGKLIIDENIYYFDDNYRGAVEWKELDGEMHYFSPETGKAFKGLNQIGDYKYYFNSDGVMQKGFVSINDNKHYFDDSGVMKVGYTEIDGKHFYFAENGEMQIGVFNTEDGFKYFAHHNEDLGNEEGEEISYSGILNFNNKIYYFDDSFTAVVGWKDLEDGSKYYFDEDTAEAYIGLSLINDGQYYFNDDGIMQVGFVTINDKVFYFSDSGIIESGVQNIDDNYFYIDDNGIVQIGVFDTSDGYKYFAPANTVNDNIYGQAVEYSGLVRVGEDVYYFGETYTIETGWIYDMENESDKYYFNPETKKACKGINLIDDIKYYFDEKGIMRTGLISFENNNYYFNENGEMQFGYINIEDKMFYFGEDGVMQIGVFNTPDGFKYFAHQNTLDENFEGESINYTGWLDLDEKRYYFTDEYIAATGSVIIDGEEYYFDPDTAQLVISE
CCHFV vOTU inh: CCHFV vOTU protease inhibitors, primary screen, biochemical, Pep-AMC substrate, fluorescence; AID 651958, 2012; Crimean-Congo hemorrhagic fever virus L polyprotein viral ovarian tumor (vOTU) protease …; 370,000 compounds, 0.55% hits; inhibition, % at 11.5 µM; in the data active = inhibition above about 30%; note: 0% = vehicle wells with enzyme and 100% = no enzyme wells
DUSP3 inh: VHR1 phosphatase inhibitors, primary screen, biochemical, absorbance, uHTS; Dual specificity protein phosphatase 3 (Homo sapiens), P51452; inhibition, % at 13.3 µM; recombinant VHR phosphatase, pNPP absorbance; 290,000 compounds, 0.52% hits; in the data active = inhibition above about 50%
PriA SSB inh: inhibitors of Klebsiella pneumoniae PriA binding to SSB C-terminal tail, primary screen, biochemical, AlphaScreen; PriA–SSB C-terminal tail interaction (Klebsiella pneumoniae); AlphaScreen SSBct-PriA binding, biotinylated peptide; inhibition, % at 33 µM; 430,000 compounds, 0.6% hits; AID 1272365, 2023; in the data active = inhibition mostly above about 37%, no sharp cut-off; inactive = mostly below about 20%;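 note: plate controls were negative control peptide for no effect and reference peptide for full effect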
Starred values were filed as active, the others as inactive; ! = a repeat was not active. Only some compounds are listed: those with a hit (about 1.3% of all), similar ones and a draw of the others.

CCCCCC(=O)c1ccc(O)c2ncccc12 was read as PriA SSB inh 130*.
For Cc1ccc(S(=O)(=O)N2CC(CO)=CCC2c2ccccc2)cc1 (stereo not drawn) the results were TcdB inh 26* and CCHFV vOTU inh 7.
CCc1ccc(CN2CCC(C(=O)Nc3cccc(-c4nnc(C)s4)c3)CC2)o1 was read as Vc quorum ag 0, SARS 3CLpro inh 4, DUSP3 inh 4 and PriA SSB inh 57*.
`CC(=O)Nc1ccc2c(c1)C(=O)N(C)[C@H]1CC[C@H](CC(=O)NCC3CC3)O[C@H]1CO2` gave TcdB inh 0.
`CN(C(=O)C(=O)Nc1nc(-c2ccccn2)cs1)C1CCSC1` (stereo not drawn) gave PriA SSB inh 138*.
Cc1onc(-c2ccccc2Cl)c1C(=O)Nc1ccc2c(c1)OCO2 was read as Vc quorum ag inactive, SARS 3CLpro inh -1, CCHFV vOTU inh 7, DUSP3 inh 51* and PriA SSB inh -18.
Oc1ccc(Cc2ccc(O)c3ncccc23)c2cccnc12 was read as PriA SSB inh 72*.
`O=[N+]([O-])c1cc(/C=N/O)ccc1SCc1ccccc1Cl` gave Vc quorum ag inactive, SARS 3CLpro inh 3, CCHFV vOTU inh 3 and DUSP3 inh 53*.
O=C(NNC(=S)NC(=O)c1cccnc1)c1ccc(F)cc1 was read as Vc quorum ag 0, SARS 3CLpro inh 6, TcdB inh 9, CCHFV vOTU inh 10, DUSP3 inh 17 and PriA SSB inh -7.
For Cc1[nH][nH]c(=O)c1C(c1ccc(-c2ccc(Cl)c(Cl)c2)o1)c1c(C)[nH][nH]c1=O the results were Vc quorum ag inactive, SARS 3CLpro inh 2, CCHFV vOTU inh 43*, DUSP3 inh 24 and PriA SSB inh 17.
CN(C)c1ncc(NC(=O)c2cccs2)cn1 was read as PriA SSB inh -7.
Screening CC(=O)Nc1ccc(C(=O)NC(C)c2ccc(-n3ccnc3)cc2)cc1 (stereo not drawn) returned Vc quorum ag -1, SARS 3CLpro inh -2, TcdB inh 0, CCHFV vOTU inh 16, DUSP3 inh 53* and PriA SSB inh 10.
`Cc1ccc(C)c(N2CCN(C3C(=O)Nc4ccccc4-n4nnnc43)CC2)c1` (stereo not drawn) gave TcdB inh 1 and CCHFV vOTU inh 22.
Screening Cc1ccc(S(=O)(=O)Nc2nc3ccc(S(C)(=O)=O)cc3s2)cc1 returned Vc quorum ag 0, SARS 3CLpro inh 2, TcdB inh -2, CCHFV vOTU inh 1, DUSP3 inh 10 and PriA SSB inh 40*.
Screening Cc1ccc(N=Nc2cc(C)ccc2N)cc1 returned Vc quorum ag inactive, SARS 3CLpro inh 7, TcdB inh 0, CCHFV vOTU inh 3, DUSP3 inh -6 and PriA SSB inh 93*.
COc1ccc(SCC2CCN(C(=O)c3cccc4ccccc34)CC2)cc1 was read as PriA SSB inh 23.
Screening Cc1ccc(NC(=O)Cn2nc(C3CCCN(S(C)(=O)=O)C3)n(C)c2=O)cc1Cl (stereo not drawn) returned PriA SSB inh -10.
For O=c1[nH]c(C2CCCN(S(=O)(=O)c3ccc(F)cc3)C2)nc2c1nnn2Cc1ccccc1 (stereo not drawn) the results were Vc quorum ag inactive, SARS 3CLpro inh -4, TcdB inh 3, CCHFV vOTU inh -5, DUSP3 inh 16 and PriA SSB inh -7.
`O=C(c1ccccc1)N1CCN(c2ccc([N+](=O)[O-])c(NCc3cccnc3)c2)CC1` gave Vc quorum ag -1, SARS 3CLpro inh -7, TcdB inh 0, CCHFV vOTU inh 12, DUSP3 inh 30 and PriA SSB inh 19.
Cc1ccc(-c2noc(-c3ccc(=O)n(Cc4ccccc4F)c3)n2)cc1 was read as PriA SSB inh -3.
`COc1ccc(C(=O)Nc2ccccc2C(=O)O)cc1NC(=O)C(c1ccccc1)c1ccccc1` gave Vc quorum ag 0, SARS 3CLpro inh 7, TcdB inh 0, CCHFV vOTU inh 2, DUSP3 inh 13 and PriA SSB inh -2.
`CC(C)C[C@H](NC(=O)c1nc[nH]c1C(=O)NCC(=O)OCc1ccccc1)C(=O)OCc1ccccc1` gave Vc quorum ag -1, SARS 3CLpro inh 2, TcdB inh -14, CCHFV vOTU inh 27, DUSP3 inh 24 and PriA SSB inh 8.
`O=C(O)Cn1cncn1` gave PriA SSB inh -9.
CC(C)(C)NC(=O)CN(C(=O)CCC(=O)Nc1nccs1)c1ccc(F)c(Cl)c1 was read as Vc quorum ag -1, SARS 3CLpro inh -3, TcdB inh 0, CCHFV vOTU inh 8, DUSP3 inh 53* and PriA SSB inh 1.
For COc1ccc(N2CCN(c3oc(COc4ccccc4)nc3C#N)CC2)cc1 the results were Vc quorum ag 0, SARS 3CLpro inh -2, CCHFV vOTU inh 8, DUSP3 inh -4 and PriA SSB inh -20.
O=[N+]([O-])c1cc(C=NO)ccc1SCc1ccccc1 was read as PriA SSB inh 5.
Cc1ccc(NC(=O)c2cc(=O)c3ccccc3o2)c(C)c1 was read as Vc quorum ag -1, SARS 3CLpro inh 1, TcdB inh 0, CCHFV vOTU inh 4, DUSP3 inh 58* and PriA SSB inh -16.
Screening CC1=NN(c2ccccc2)C(=O)/C1=C\c1cn(-c2ccccc2)nc1-c1cc2ccccc2o1 returned PriA SSB inh 5.
For CSc1ccccc1NC(=O)C1C2CCC(C2)C1C(=O)O (stereo not drawn) the results were Vc quorum ag 0, SARS 3CLpro inh 4, TcdB inh 1, CCHFV vOTU inh -15, DUSP3 inh 52* and PriA SSB inh -18.
Screening NC(=O)NC(CC(=O)NCCc1ccccn1)c1ccccc1Cl (stereo not drawn) returned Vc quorum ag 1, SARS 3CLpro inh 4, TcdB inh 2, CCHFV vOTU inh 13, DUSP3 inh 53* and PriA SSB inh -1.
`NC(=O)[C@@H]1CCCNc2c(I)cc([N+](=O)[O-])cc2C(=O)N[C@@H](CO)C(=O)N[C@@H](Cc2ccc(O)cc2)C(=O)N1` gave Vc quorum ag 0, SARS 3CLpro inh 1, TcdB inh 1, CCHFV vOTU inh 5, DUSP3 inh -3 and PriA SSB inh 2.
O=C(NCC(c1cccs1)N1CCc2ccccc21)c1ccccc1[N+](=O)[O-] (stereo not drawn) was read as PriA SSB inh 46*.
For O=C(CSc1ccc(-c2ccccn2)nn1)NCc1ccccc1 the results were Vc quorum ag inactive, SARS 3CLpro inh 4, TcdB inh 2, CCHFV vOTU inh -8, DUSP3 inh -3 and PriA SSB inh 50*!.
For CCOC(=O)c1c(P(=O)(N2CCOCC2)N2CCOCC2)noc1N the results were Vc quorum ag -1, SARS 3CLpro inh 2, CCHFV vOTU inh 7, DUSP3 inh 53* and PriA SSB inh -25.
Screening CCOc1ccc(OCC)c(NC(=O)C2CCCN(c3ncccn3)C2)c1 (stereo not drawn) returned Vc quorum ag inactive, SARS 3CLpro inh 7, CCHFV vOTU inh -4, DUSP3 inh 4 and PriA SSB inh 0.
`CCC1=Nc2ccc(Br)cc2C(c2ccccc2)N1CC(=O)OC` (stereo not drawn) gave Vc quorum ag 0, SARS 3CLpro inh 3, CCHFV vOTU inh 7, DUSP3 inh 27 and PriA SSB inh -6.
